MEKK2 mut-MEK5 – signal of MEK5 binding to mutant human MEKK2 PB1 domain. bead flow cytometry, Alexa488-MEK5 binding to MEKK2 mutant. actives 0.35% (n = 290,000). percent response, % at 10 µM; in the data active = percent response above about 24%, passing the limit was not always enough
MEKK3 PB1 HTS – modulators (inhibitors or enhancers) of MEK5 binding to human MEKK3 PB1 domain; AID 1529; actives 1.4% (n = 290,000); Q99759; bead-based flow cytometry, Alexa488-MEK5 binding to MEKK3; actives lie on both sides; 0 = blocked by unlabeled MEK5, 100 = vehicle; binding response (% of control), % at 10 µM;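 active = binding response more than 3 SD above or below the average of its plate-row segment, actives on both sides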;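 also: Alexa488 bead fluorescence after subtracting the streptavidin-only scavenger bead signal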
TMEM16A inh – inhibitors of mouse TMEM16A calcium-activated chloride channel; Q8BHY3; HEK293 TMEM16A/YFP iodide influx fluorescence, ionomycin; normalized B-score (activity score, 25-100; higher = stronger inhibition) at 10 µM; actives 1.2% (n = 310,000); AID 588511;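 active = ratio plate-corrected score three or more library SD toward inhibition, starting fluorescence score within five deviations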;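 also: score derived from kinetic fluorescence span divided by baseline fluorescence per well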
TMEM16A act – mouse TMEM16A channel activation, primary screen; HEK293 TMEM16A/YFP-H148Q/I152L, iodide quench fluorescence; active compounds read low; actives 0.3% (n = 340,000); B-score at 10 µM;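 active = fluorescence-ratio B-score plate-corrected deviation score at least 3 library SD below zero, with starting fluorescence score within 5 deviations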;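 also: channel opened by trigger with iodide after compound preincubation; score built on the fluorescence ratio of max minus min over baseline; more negative score means more quench and so TMEM16A activation or potentiation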
NTR1 agonist – activates human neurotensin receptor 1; actives 0.17% (n = 330,000); NTR1-U2OS beta-arrestin-GFP spot imaging, agonist mode; P30989; AID 493036; activation, % at 20 µM;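 active = activation at or above 40% of the spot to cytoplasm intensity ratio, with at least 20 cells analyzed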
Target sequence (P30989 whole entry, looked up): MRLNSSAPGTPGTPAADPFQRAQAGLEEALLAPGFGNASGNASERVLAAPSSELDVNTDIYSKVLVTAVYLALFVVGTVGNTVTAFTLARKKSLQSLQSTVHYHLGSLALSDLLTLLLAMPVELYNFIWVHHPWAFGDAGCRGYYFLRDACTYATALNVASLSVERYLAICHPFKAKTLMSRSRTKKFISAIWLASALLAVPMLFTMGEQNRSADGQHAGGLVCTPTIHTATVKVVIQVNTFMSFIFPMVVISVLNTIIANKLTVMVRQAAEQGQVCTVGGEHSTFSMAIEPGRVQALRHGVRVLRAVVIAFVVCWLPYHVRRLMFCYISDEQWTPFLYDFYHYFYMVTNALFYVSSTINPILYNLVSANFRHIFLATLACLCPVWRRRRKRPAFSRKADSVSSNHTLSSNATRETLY
MEKK2 WT-MEK5 – raises or lowers MEK5 binding to wildtype human MEKK2 PB1 domain; Q9Y2U5; bead flow cytometry, Alexa488-MEK5 binding to MEKK2 WT; actives lie on both sides; binding response (% of control), % at 10 µM; actives 1.1% (n = 290,000); AID 1531; in the data active = binding response below about 67% or above about 130%
Large screens that a line does not name were inactive; [ ] = remark or other dose. Shown are actives, neighbours in structure and some others; about 3.4% of the full set was active somewhere.

C(=C\c1sc(Nc2ccccc2)n[n+]1-c1ccccc1)/c1ccccc1	TMEM16A act -8.9 (no result: MEKK2 mut-MEK5, MEKK3 PB1 HTS, TMEM16A inh, NTR1 agonist, MEKK2 WT-MEK5)
Cc1nc(NC2=NCN(C3CCCCC3C)CN2)nc2ccccc12 (centres undefined)	MEKK2 WT-MEK5 139 (no result: TMEM16A inh, TMEM16A act, NTR1 agonist)
Oc1c(/C=C/C=C/C=Nc2ccccc2)sc(=S)n1Cc1ccccc1	MEKK3 PB1 HTS 21.0[inhibitor] (no result: MEKK2 WT-MEK5)
CCOC(=O)C(CSCC(=O)c1ccc(Br)cc1)NC(=O)OC(C)(C)C (centres undefined)	TMEM16A inh 100 (no result: TMEM16A act)
CCOC(=O)CCCCC(=O)c1[nH]c(=O)[nH]c1CSc1nnc2c3ccccc3n(C(C)C)c2n1	MEKK3 PB1 HTS 131.0
CCN(CC)S(=O)(=O)c1ccc(C(=O)OCn2nnc3ccccc3c2=O)cc1	TMEM16A inh 25
COc1ccccc1Oc1ccc2c(c1)C(=O)N(c1ccc(C)cc1)C2=O	TMEM16A act -6.1 (no result: MEKK2 mut-MEK5, MEKK3 PB1 HTS, MEKK2 WT-MEK5)
CN(/N=C/c1cc(Cl)cc(Cl)c1O)C(=S)NC(C)(C)C	TMEM16A inh 100
Cc1ccc(S(=O)(=O)N2CCCC2CNC(=O)C(=O)Nc2ccc(F)cc2F)cc1 (centres undefined)	none (no result: MEKK2 mut-MEK5, MEKK3 PB1 HTS, MEKK2 WT-MEK5)
COc1ccc(-c2csc(NC(=O)CSc3n[nH]c(N)n3)n2)cc1	none
CN(C)CCCN(C(=O)c1ccc(C(=O)c2ccccc2)cc1)c1nc2ccc(F)cc2s1	MEKK2 WT-MEK5 174.0
Nc1ccc(-c2nc3ccccc3[nH]2)cc1	none
CC1=NNC(=O)/C1=C\c1cn(-c2ccccc2)nc1-c1ccc(F)cc1	TMEM16A act -6.19 (no result: TMEM16A inh, NTR1 agonist)
CNc1nn(-c2cccc(Cl)c2)nc1N	MEKK2 WT-MEK5 -1.0
COc1ccc(C(=O)Nc2cc(C(C)=O)c(C)oc2=O)cc1	none
CCOC(=O)c1cnc2ccc(OCC)cc2c1NCc1ccccc1OC	TMEM16A inh 100
C=CCNC(=S)NNC(=O)c1ccncc1	none
Cc1cc(-c2nn(-c3ccccc3F)cc2CN(C)CC(O)CO)c(C)s1 (centres undefined)	none
CN(C)CCCNC(=O)/C(=C\c1ccc(-c2ccc(Br)cc2)o1)NC(=O)c1ccccc1	none
Cc1ccc(OCC(=O)N2CCN(C(=O)CCC3CCCC3)CC2)cc1	none
CN(Cc1ccccc1)c1ccc(C(CC(N)=O)NC(=O)c2ccc(Br)cc2)cc1[N+](=O)[O-] (centres undefined)	TMEM16A inh 25
COCCN(CCOC)C(=O)c1ccc(CSc2nc3ccccc3s2)cc1	TMEM16A inh 25
O=C(CCN1C(=O)/C(=C\c2cccs2)SC1=S)Nc1ccc(C(=O)O)cc1	none
O=C(Nc1cccc([N+](=O)[O-])c1)c1cc2ccccc2cc1O	TMEM16A inh 100
OCC[C@@H]1C[C@@H](O)[C@H](O)[C@]2(Cc3ccccc3CO2)O1	none
COc1ccccc1C(=O)Nc1ccc(OCC(=O)N2C(C)CCCC2C)cc1 (centres undefined)	none (no result: MEKK2 mut-MEK5, MEKK3 PB1 HTS, TMEM16A inh, MEKK2 WT-MEK5)
CCN(Cc1ccccc1)S(=O)(=O)c1cc2[nH]c(=O)c(=O)[nH]c2cc1C	none
CCN(Cc1ccccc1)c1c(C(=O)O)cnc2c1cnn2C	TMEM16A act -4.83
CSc1ccc(CN(C)C(=O)c2cccc(S(=O)(=O)NCc3ccccc3)c2)cc1	TMEM16A inh 100
O=C(O)c1ccc(/C=C2\SC(=S)N(NC(=O)c3ccccc3[N+](=O)[O-])C2=O)cc1	none
COc1cccc(CNn2cnnc2)c1OCc1ccc(F)cc1	TMEM16A inh 100
CCc1ccc(NC(=O)C2C3/C=C\CCCCC32)cc1 (centres undefined)	none
CC(C)CC(C(=O)NC(C)(C)C)N(Cc1cccs1)C(=O)c1snc(C(N)=O)c1N (centres undefined)	none
CC(C)N1CCc2c(sc(N)c2C#N)C1	MEKK2 WT-MEK5 2.0
COc1ccccc1NC(=O)c1csc(-n2nc(C)cc2C(F)(F)F)n1	TMEM16A act -4.7
CCc1cc2c(=O)n(-c3ccccc3)c(SCC(N)=O)nc2s1	none
CN(C)c1ccc(/C=C(\C#N)c2ccccn2)cc1	none
c1ccc2[nH]c(N3CCOCC3)nc2c1	none
CCOC(=O)Cc1csc(NC(=O)COc2ccc(N(C)S(=O)(=O)c3cccs3)cc2)n1	TMEM16A inh 100
COn1c2c(c3c4nonc4ccc31)CCCC2	none
Cc1cc(C)c(OCC(O)CN2CCN(c3ccccn3)CC2)c(C)c1 (centres undefined)	MEKK2 WT-MEK5 -8.0
Cc1ccc(S(=O)(=O)CC(=O)Nc2nc(-c3ccccc3)cs2)cc1	TMEM16A act -5
CC(C)Cc1ccc(/C=C/C(=O)N2CCOCC2)cc1	none
CN(c1ccccc1)S(=O)(=O)c1ccc(-c2ccccc2)cc1	TMEM16A inh 25
CCN(CC)CCN(C(=O)c1cc2ccccc2cc1OC)c1nc2ccc(OC)cc2s1	MEKK2 mut-MEK5 26.0, MEKK2 WT-MEK5 148.0
C=CCNc1nc2ccccc2nc1NS(=O)(=O)c1ccc(Br)cc1	TMEM16A inh 25 (no result: TMEM16A act)
CCCCOc1ccc(S(=O)(=O)n2c(C)nc3ccccc32)cc1	TMEM16A inh 25
O=C(c1cc(C2CC2)nc2ccc(Br)cc12)N1N=C(C(F)F)CC1(O)C(F)F (centres undefined)	TMEM16A inh 100
CC(C)CC(c1nnnn1Cc1cccs1)N1CCN(c2nc3ccccc3s2)CC1 (centres undefined)	TMEM16A act -8.3
CCOc1ccc2nc(N(CCN(CC)CC)C(=O)/C=C/c3cccs3)sc2c1	MEKK2 WT-MEK5 157.0
CCOC(=O)c1ccccc1NC(=O)c1ccc2c(SCC(=O)O)c3c(nc2c1)CCCC3	none
Cc1ccc(C)c(-n2c(SCC(=O)Nc3nonc3C)nnc2-c2ccoc2C)c1	none
Cc1ccc(NC(=S)N/N=C/c2c(C)[nH]c3ccccc23)cc1	MEKK2 WT-MEK5 38
CC(C)CCn1nnnc1C(C(C)C)N1CCC(C(N)=O)CC1 (centres undefined)	TMEM16A inh 100
Cc1cccc(NC(=O)c2ccccc2O)c1C	TMEM16A inh 25
COc1ccc(-c2cc(C)no2)cc1S(=O)(=O)NCC1CCN(Cc2cc(C)ccc2C)CC1	MEKK2 WT-MEK5 143
CN(C)c1ccc(/C=C/c2cc[n+]([O-])cc2)cc1	none (no result: TMEM16A act)
O=C(Nc1ccc(N2CCCCCC2)cc1)c1cccc(S(=O)(=O)N2CCOCC2)c1	none (no result: MEKK2 mut-MEK5, MEKK3 PB1 HTS, TMEM16A inh, MEKK2 WT-MEK5)

Compound activity: PubChem BioAssay, several laboratories
